The source of these data is PubChem BioAssay (NCATS).

The target of experiment [1] is Lysosomal acid glucosylceramidase (Homo sapiens) (UniProt P04062). Put plainly: Glucocerebrosidase-p2 (AID 348; in the data active means potency below about 10 µM; further: potency means the concentration at half of the fitted maximal effect). To be noted: purified GBA, blue fluorogenic substrate, 40 min. The procedure, abridged:
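Compounds titrated from 0.6 nM upwards against 0.2 nM enzyme in pH 5.9 citric acid/KH2PO4, taurocholate, tween-20; blue fluorogenic substrate 80 uM, 40 min room temperature, stopped and read Ex 365/Em 440 for AC50.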

Experiment [2] is described as follows: AP1 Signaling Pathway (AID 357).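 Further: ME-180 reporter cells stimulated with EGF at its EC50 level; on the % scale 0 is the no-effect control and ±100 the full control effect.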 Conditions: ME-180 AP-1-bla reporter, EGF-induced, beta-lactamase ratio, 5 h; at 7.69 µM (top of the series) unless noted. The procedure, abridged:
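Read-out was the 460nm/530nm emission ratio (excitation 405nm) after CCF4 loading for 2.5 hours at room temperature. Cells carried an AP-1-driven beta-lactamase reporter, were stimulated with EC50 EGF plus compound for 5 hours, and AC50 values came from titrations.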

Experiment [3] concerns the target Cytochrome P450 1A2 (Homo sapiens) (UniProt P05177). Put plainly: p450-cyp1a2 (AID 410; calls by dose curve; further: potency means the concentration at half of the fitted maximal effect). To be noted: recombinant CYP1A2, luciferin-ME demethylation, luminescence; series mostly up to 57 µM. The procedure, abridged: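 Luminescent readout of luciferin formed from Luciferin-ME by human CYP1A2; data normalized against complete inhibition by 57 uM furafylline. Enzyme 20nM, substrate 100uM at Km, 100mM KPO4 buffer, 60 min reaction at room temperature.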

Experiment [4] is described as follows: NFAT Signaling Pathway (AID 444).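 Further: carbachol stimulus at about its EC50 of 1 µM final; on the % scale 0 is the no-effect control and ±100 the full control effect.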 Conditions: Jurkat NFAT-bla M1, carbachol, beta-lactamase ratio, 5 h; at 7.69 µM (top of the series) unless noted. The method in brief: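 Jurkat cells with NFAT-driven β-lactamase reporter and co-expressed M1 receptor, stimulated with carbachol (final 1 uM, ~EC50), compound titration, 5 h at 37 °C. CCF4 loaded 1 h at RT; 460/530 nm ratio gave %activity and AC50.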

Experiment [5] can be described thus: Stat Signaling Pathway (AID 446).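 Further: ME-180 cervical cancer cells given 40 pM IL-6 alongside compound; SIE-controlled beta-lactamase reporter measured as 460/530 nm FRET emission ratio; on the % scale 0 is the no-effect control and ±100 the full control effect.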 To be noted: ME-180 SIE beta-lactamase reporter, IL-6 stimulated, 5 h; at 7.69 µM (top of the series) unless noted. The method in brief: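 Screening format detects activators and inhibitors alike: ME-180 SIE-bla cells stimulated at 40 pM IL-6 for 5 hrs with compound, then dual-emission beta-lactamase read at 405 nm excitation.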

Experiment [6] deals with Glucocorticoid receptor (Homo sapiens) (UniProt P04150). Kind of experiment: GR-EFC Redistribution (AID 451; calls by dose curve; further: potency means the concentration at half of the fitted maximal effect). Conditions: CHO-K1 GR-EFC translocation, beta-gal luminescence, 2 h. The procedure, abridged:
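CHO-K1 cells expressing nuclear EA and GR-ED fragments of b-gal; compounds titrated up to 46 uM final, 2 h at 37 C. GR nuclear translocation read as complemented b-gal luminescence after 1 h RT detection.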

Experiment [7] deals with Mitogen-activated protein kinase 10 (Mus musculus) (UniProt Q61831). Kind of experiment: JNK3 AlphaScreen Assay (AID 530).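 Further: kinase came from lysate of stimulated human HepG2 cells; signal reports phosphorylation of biotinylated GST-cJun 1-79 at Ser73 with 10 µM ATP; on the % scale 0 is the no-effect control and ±100 the full control effect.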 To be noted: JNK3 lysate, c-Jun phosphorylation; series mostly up to 57.1 µM. The procedure, abridged:
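Pre-activated (IL-1β/TNFα) JNK3 in HepG2 lysates phosphorylates biotin-GST-cJun(1-79), 10 uM ATP; anti-phospho-cJun(Ser73) AlphaScreen read at room temperature, pH 7.6 Tris buffer. Compounds pre-incubated 15 min as titrations.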
In general terms: In Alpha technology, singlet oxygen from a donor bead excites a nearby acceptor bead.

Experiment [8] concerns the target 3',5'-cyclic-AMP phosphodiesterase 4B (Homo sapiens) (UniProt Q07343). Put plainly: qHTS Assay for Inhibitors of PDE-IV (AID 607; active means well fitted activation curve with a large enough effect in the main read-out, with a control signal flat, not every such curve was filed as active; further: % of control where 0% means no effect). To be noted: HEK293 ACTOne CNG channel cells, membrane potential fluorescence; series mostly up to 22.9 µM. The method in brief:
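The readout is membrane depolarisation from a cAMP-sensing CNG channel, detected with a potential dye at ex 535/em 590. Cells were HEK293-derived (endogenous PDE-IV) at 1000 cells/well, titrated up to 22.9 uM final.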
In general terms: In qHTS, concentration-response curves come from the screen itself.

The target of experiment [9] is Cytochrome P450 2C9 (Homo sapiens) (UniProt P11712). Kind of experiment: qHTS Assay for Inhibitors and Substrates of Cytochrome P450 2C9 (AID 883; active means well fitted curve in the direction sought with a large enough effect; an effect the other way counts as inactive or inconclusive; further: nearly all actives have a fitted effect of over 60% in size; further: potency means the concentration at half of the fitted maximal effect). To be noted: recombinant CYP2C9, luciferin-H luminescence, 60 min; series mostly up to 57.1 µM. The procedure, abridged: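 Signal: luciferase luminescence reporting luciferin produced by CYP2C9. Conditions: 10nM enzyme, Luciferin-H 100uM at KM, 25mM KPO4, 37C, 60 min NADPH-driven reaction. Reference: 57uM sulphaphenazole as 100% inhibition.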

Experiment [10] deals with Cytochrome P450 3A4 (Homo sapiens) (UniProt P08684). Put plainly: qHTS Assay for Inhibitors and Substrates of Cytochrome P450 3A4 (AID 884; active means well fitted curve in the direction sought with a large enough effect; an effect the other way counts as inactive or inconclusive; further: nearly all actives have a fitted effect of over 50% in size; further: potency means the concentration at half of the fitted maximal effect). Conditions: recombinant CYP3A4, Luciferin-PPXE luminescence; series mostly up to 57.1 µM. The procedure, abridged: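 20 nM human CYP3A4 with 25 uM Luciferin-PPXE (at KM) in 200 mM KPO4, preincubated 10 min with compound; NADPH regeneration started a 60 min RT reaction. Luciferin detected by luminescence, normalized to 57 uM ketoconazole as full inhibition.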

Experiment [11] deals with Cytochrome P450 2D6 (Homo sapiens) (UniProt P10635). Kind of experiment: qHTS Assay for Inhibitors and Substrates of Cytochrome P450 2D6 (AID 891; active means well fitted curve in the direction sought with a large enough effect; an effect the other way counts as inactive or inconclusive;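 further: luciferin methyl ether substrate demethylated by CYP2D6 with NADPH regeneration; on the % scale 0 is the no-effect control and ±100 the full control effect; nearly all actives have a fitted effect of over 60% in size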). To be noted: recombinant CYP2D6, luciferin-ME EGE luminescence; series mostly up to 57.1 µM. The method in brief: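 Human CYP2D6 (5 nM) with 30 uM Luciferin-ME EGE (at Km) in 100 mM KPO4, compound preincubated 10 min, then NADPH regeneration system for 60 min at room temperature. Luciferin read by luminescence; normalized to 1.43 uM quinidine.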

Experiment [12] has as its target Cytochrome P450 2C19 (Homo sapiens) (UniProt P33261). Put plainly: qHTS Assay for Inhibitors and Substrates of Cytochrome P450 2C19 (AID 899; active means well fitted curve in the direction sought with a large enough effect; an effect the other way counts as inactive or inconclusive; further: on the % scale 0 is the no-effect control and ±100 the full control effect; nearly all actives have a fitted effect of over 60% in size). Conditions: recombinant CYP2C19, luciferin-H EGE luminescence; series mostly up to 57.1 µM. The method in brief: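 Signal comes from luciferase acting on luciferin released by CYP2C19-mediated hydroxylation of Luciferin-H EGE, 10uM (KM). Assay mix: 5nM enzyme, 50mM KPO4; 60 min at 37C with NADPH regeneration. Data normalized against 57uM ketoconazole.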

Experiment [13] is described as follows: qHTS Assay for Lipid Storage Modulators (AID 1519; calls by dose curve). Conditions: Drosophila S3 cells, BODIPY lipid droplet/cell ratio, laser cytometry, cells loaded with oleic acid; for activity change, negative = inhibition: at 57.5 µM (top of the series). The method in brief:
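Cells seeded at 5,000 per well were treated with compounds over a concentration series and loaded with oleic acid (400 uM, as added). Lipid droplet fluorescence (488 nm excitation, 500-530 nm channel) was read by laser-scanning cytometry and normalized to 20 uM Triacsin C.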

Experiment [14] can be described thus: Primary qHTS for small molecule stabilizers of the endoplasmic reticulum resident proteome: Secreted ER Calcium Modulated Protein (SERCaMP) assay (AID 1508630; active means well fitted curve in the direction sought with a large enough effect; an effect the other way counts as inactive or inconclusive; further: on the % scale 0 is the no-effect control and ±100 the full control effect). Conditions: SH-SY5Y GLuc-SERCaMP (Gaussia luciferase released on ER calcium loss) secretion, thapsigargin, luminescence; series mostly up to 38.4 µM. The procedure, abridged: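 GLuc-SERCaMP-expressing SH-SY5Y cells, pretreated 16 h with compound, are challenged with thapsigargin to empty ER calcium stores; after 4 h, coelenterazine is added directly to the medium and luminescence is imaged.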

Experiment [15] addresses Cytochrome P450 3A4 (Homo sapiens) (UniProt P08684). Put plainly: qHTS Assay for Activators of Cytochrome P450 3A4 (AID 885; active means well fitted curve in the direction sought with a large enough effect; an effect the other way counts as inactive or inconclusive; further: nearly all actives have a fitted effect of over 65% in size; further: potency means the concentration at half of the fitted maximal effect). To be noted: recombinant CYP3A4, Luciferin-PPXE luminescence, 60 min; series mostly up to 57.1 µM. The procedure, abridged: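 Steps: enzyme/substrate mix dispensed; compound added, 10 min RT; NADPH regeneration solution added, 60 min RT; luciferin detection buffer stops reaction; 20 min later luminescence measured.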

Where [16] appears, read: measured here: cell count channel max response.
The mark [17] stands for this setting: measured here: lipid channel max response.

SMILES strings stand for the structures. Results filed as inconclusive are left out. The source made the active and inactive calls. Unless noted, the call rests on the fitted dose curve; in most records, active means well fitted curve in either direction with a large enough effect (not every such curve was filed as active); inconclusive means small, poorly fitted or top-dose-only effect, or another doubt; inactive means flat fitted curve, though single readings scatter.

Chain of Cytochrome P450 3A4 (Homo sapiens) (P08684 whole entry, looked up): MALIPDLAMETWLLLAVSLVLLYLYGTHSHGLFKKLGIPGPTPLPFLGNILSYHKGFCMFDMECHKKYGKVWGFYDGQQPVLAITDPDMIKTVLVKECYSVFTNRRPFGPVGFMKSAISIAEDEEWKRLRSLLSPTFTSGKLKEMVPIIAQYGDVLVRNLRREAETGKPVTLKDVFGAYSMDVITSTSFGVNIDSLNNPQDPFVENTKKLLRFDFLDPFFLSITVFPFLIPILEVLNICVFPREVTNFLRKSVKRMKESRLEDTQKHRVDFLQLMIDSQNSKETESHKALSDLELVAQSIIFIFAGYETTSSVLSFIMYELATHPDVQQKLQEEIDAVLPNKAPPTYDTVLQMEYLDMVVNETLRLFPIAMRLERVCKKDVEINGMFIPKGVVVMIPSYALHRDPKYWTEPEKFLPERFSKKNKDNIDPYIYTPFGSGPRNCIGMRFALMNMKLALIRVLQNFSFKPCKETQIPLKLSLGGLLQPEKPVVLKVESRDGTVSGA
Chain of Lysosomal acid glucosylceramidase (Homo sapiens) (P04062 whole entry, looked up): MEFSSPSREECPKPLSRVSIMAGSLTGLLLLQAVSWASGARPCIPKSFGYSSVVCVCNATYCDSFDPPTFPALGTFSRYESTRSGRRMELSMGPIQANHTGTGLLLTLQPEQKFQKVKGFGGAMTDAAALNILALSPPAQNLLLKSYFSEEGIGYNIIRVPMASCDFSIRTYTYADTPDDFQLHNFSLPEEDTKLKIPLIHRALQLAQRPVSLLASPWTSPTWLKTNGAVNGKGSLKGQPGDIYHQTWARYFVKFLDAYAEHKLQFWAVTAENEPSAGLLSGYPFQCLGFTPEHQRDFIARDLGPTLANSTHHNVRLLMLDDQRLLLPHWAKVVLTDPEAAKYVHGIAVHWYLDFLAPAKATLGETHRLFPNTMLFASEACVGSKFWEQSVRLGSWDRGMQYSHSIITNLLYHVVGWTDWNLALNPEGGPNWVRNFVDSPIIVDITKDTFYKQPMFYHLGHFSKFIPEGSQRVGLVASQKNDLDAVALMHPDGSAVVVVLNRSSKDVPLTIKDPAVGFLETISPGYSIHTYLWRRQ
Chain of 3',5'-cyclic-AMP phosphodiesterase 4B (Homo sapiens) (Q07343 whole entry, looked up): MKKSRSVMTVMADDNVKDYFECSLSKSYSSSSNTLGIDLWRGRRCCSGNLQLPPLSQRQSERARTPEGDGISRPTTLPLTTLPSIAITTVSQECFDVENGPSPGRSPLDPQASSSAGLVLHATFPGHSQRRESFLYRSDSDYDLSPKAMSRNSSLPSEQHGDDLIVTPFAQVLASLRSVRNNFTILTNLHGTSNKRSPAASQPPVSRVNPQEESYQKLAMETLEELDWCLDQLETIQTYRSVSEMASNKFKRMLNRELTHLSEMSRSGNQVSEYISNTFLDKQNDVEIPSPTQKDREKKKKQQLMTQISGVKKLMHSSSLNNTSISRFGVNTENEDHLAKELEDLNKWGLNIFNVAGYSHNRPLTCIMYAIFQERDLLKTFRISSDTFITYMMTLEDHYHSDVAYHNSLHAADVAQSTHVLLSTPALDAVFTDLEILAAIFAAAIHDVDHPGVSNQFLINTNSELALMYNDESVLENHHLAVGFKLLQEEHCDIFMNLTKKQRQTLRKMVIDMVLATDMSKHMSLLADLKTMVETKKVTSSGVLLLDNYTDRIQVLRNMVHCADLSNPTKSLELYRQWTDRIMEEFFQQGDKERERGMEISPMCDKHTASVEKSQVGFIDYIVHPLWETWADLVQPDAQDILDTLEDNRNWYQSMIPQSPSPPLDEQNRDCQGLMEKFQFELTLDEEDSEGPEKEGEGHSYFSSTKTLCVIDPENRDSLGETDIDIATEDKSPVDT
Chain of Cytochrome P450 1A2 (Homo sapiens) (P05177 whole entry, looked up): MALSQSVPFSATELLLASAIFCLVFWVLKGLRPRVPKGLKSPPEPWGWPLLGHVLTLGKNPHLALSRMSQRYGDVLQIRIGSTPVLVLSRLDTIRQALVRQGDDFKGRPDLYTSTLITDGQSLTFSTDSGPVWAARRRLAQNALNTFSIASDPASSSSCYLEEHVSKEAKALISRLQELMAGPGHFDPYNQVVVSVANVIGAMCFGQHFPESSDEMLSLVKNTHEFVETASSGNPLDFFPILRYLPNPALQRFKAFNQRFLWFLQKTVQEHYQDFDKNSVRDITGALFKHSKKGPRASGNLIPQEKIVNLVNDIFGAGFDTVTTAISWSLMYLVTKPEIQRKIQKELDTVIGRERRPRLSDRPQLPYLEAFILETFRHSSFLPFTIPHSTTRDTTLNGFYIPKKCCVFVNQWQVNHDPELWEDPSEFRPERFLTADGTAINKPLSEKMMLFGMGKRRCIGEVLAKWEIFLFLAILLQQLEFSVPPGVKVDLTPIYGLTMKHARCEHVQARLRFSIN
Chain of Glucocorticoid receptor (Homo sapiens) (P04150 whole entry, looked up, the tested form may be a part): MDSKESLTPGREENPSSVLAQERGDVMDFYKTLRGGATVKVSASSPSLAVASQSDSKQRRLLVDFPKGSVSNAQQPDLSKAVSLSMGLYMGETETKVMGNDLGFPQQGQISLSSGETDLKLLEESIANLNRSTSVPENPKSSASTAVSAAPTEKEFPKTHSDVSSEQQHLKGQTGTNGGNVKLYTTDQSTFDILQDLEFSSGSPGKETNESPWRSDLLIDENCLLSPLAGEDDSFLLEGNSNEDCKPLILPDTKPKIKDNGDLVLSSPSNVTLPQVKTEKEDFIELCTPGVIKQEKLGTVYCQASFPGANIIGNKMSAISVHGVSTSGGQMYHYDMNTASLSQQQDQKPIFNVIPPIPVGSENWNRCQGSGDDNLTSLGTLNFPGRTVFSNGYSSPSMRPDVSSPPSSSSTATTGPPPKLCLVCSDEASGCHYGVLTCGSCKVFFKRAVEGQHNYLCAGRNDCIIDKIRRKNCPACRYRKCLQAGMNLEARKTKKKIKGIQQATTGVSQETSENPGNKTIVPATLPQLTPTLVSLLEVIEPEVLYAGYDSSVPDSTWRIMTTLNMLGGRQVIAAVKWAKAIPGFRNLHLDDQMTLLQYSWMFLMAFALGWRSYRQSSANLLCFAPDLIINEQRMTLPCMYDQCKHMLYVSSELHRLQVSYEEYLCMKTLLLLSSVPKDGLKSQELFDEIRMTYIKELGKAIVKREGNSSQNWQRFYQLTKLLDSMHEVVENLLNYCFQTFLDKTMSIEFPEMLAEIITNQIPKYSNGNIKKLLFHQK
Chain of Cytochrome P450 2C9 (Homo sapiens) (P11712 whole entry, looked up): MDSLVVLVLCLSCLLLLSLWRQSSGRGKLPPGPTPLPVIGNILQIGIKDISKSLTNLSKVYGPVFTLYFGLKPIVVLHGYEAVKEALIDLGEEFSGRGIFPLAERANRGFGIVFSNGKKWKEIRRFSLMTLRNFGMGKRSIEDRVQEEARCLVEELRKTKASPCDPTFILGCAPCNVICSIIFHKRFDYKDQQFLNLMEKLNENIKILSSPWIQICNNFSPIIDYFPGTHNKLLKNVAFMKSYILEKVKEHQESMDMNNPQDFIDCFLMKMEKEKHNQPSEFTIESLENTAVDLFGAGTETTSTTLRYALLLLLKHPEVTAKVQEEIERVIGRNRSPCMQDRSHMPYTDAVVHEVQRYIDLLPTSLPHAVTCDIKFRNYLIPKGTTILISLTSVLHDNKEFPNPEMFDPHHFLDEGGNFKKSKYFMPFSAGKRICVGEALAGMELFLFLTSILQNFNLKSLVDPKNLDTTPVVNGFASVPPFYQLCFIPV
Chain of Cytochrome P450 2C19 (Homo sapiens) (P33261 whole entry, looked up): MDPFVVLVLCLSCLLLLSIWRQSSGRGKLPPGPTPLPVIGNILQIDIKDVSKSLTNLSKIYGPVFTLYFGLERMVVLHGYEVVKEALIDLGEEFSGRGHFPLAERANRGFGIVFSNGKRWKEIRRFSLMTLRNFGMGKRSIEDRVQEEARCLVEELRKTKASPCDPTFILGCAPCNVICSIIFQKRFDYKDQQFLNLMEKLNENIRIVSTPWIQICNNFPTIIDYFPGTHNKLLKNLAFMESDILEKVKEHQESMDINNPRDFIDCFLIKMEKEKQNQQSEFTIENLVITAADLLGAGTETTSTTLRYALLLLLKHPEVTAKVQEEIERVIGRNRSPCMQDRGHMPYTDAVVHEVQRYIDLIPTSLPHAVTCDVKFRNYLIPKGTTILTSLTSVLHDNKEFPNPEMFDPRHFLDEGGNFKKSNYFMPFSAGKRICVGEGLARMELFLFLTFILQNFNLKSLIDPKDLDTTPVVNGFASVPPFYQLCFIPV
Chain of Cytochrome P450 2D6 (Homo sapiens) (P10635 whole entry, looked up): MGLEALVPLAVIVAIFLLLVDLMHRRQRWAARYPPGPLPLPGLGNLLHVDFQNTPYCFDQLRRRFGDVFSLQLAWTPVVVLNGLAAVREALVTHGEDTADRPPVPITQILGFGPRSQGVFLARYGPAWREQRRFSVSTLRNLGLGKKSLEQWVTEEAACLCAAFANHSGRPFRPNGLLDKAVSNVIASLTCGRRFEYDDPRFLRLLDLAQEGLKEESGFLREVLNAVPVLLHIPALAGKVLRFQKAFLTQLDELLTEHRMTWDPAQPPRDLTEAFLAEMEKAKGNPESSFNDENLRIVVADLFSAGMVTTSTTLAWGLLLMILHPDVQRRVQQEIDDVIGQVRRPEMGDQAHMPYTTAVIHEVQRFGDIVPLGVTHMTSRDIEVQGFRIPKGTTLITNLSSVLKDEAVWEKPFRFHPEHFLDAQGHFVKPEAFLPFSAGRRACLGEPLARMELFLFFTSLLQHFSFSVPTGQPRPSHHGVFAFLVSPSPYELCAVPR

In the case of `COCC(=O)N1CCC[C@@]2(CCN(C(=O)Nc3cccc(C#N)c3)C2)C1`, the Potency was > 11.4 µM (inactive) in [1] and > 46 µM (inactive) in experiment [6]. Also, the activity change, negative = inhibition in experiment [2] was 0.866% (inactive); in experiment [4], -2.97% (inactive); in experiment [13], 4.94% (inactive). In addition, the Potency result in experiment [3], in experiment [8], in [9], in experiment [10], in experiment [11] and in experiment [12] was “inactive” each time. Further, in [14], the Potency entry was “inactive”. Besides, the activity, negative = inhibition in [5] was 2.49% (inactive). Further, the molecule was classed as inactive in experiment [7]. Moreover, the max response was found to be 13.7% in experiment [13] (setting [16]) and 21.6% in experiment [13] (setting [17]).

In the case of `CC(C)NC(=O)N1CCC2(CC1)CCN(C(=O)c1cc(C(F)(F)F)cc(C(F)(F)F)c1)CC2`, the Potency is > 11.4 µM (inactive) in experiment [1] and > 46 µM (inactive) in [6]. Also, the activity change, negative = inhibition was -12% (inactive) in experiment [2], 25.7% (inactive) in [4] and -0.11% (inactive) in [13]. Besides, the Potency entry in [3], in experiment [8], in experiment [9], in experiment [10] and in experiment [14] was “inactive” in each case. Further, the activity, negative = inhibition in experiment [5] is -9.32% (inactive). In addition, the molecule was classed as inactive in experiment [7]. The max response is -8.79% in [13] (setting [16]) and -7.75% in [13] (setting [17]).

As for `O=C(c1csnn1)N1CCC2(CCCN(Cc3cc(C(F)(F)F)cc(C(F)(F)F)c3)C2)CC1`, the Potency in experiment [1] is > 11.4 µM (inactive); in experiment [3] it was 12.6 µM (active); in [6], > 46 µM (inactive). Besides, the activity change, negative = inhibition is 10.6% (inactive) in experiment [2], 10.5% (inactive) in experiment [4] and -5.5% (inactive) in experiment [13]. Also, in experiment [5], the activity, negative = inhibition was 3.73% (inactive). Besides, the call in experiment [7] was inactive. The Potency result in [8] and in experiment [14] was “inactive” throughout. Also, the max response in experiment [13] (setting [16]) was 21.4%; in [13] (setting [17]), 17.2%.

Take `COCC(=O)N1CCC2(CC1)CN(Cc1cc(C(F)(F)F)cc(C(F)(F)F)c1)C2`: the Potency in experiment [1] was > 11.4 µM (inactive); in experiment [3], 25.1 µM (active); in experiment [6] it was > 46 µM (inactive). The figures for the activity change, negative = inhibition in experiment [2], in experiment [4] and in experiment [13] were 11% (inactive), 23.6% (inactive) and -7.21% (inactive), respectively. Further, the activity, negative = inhibition in experiment [5] is -2.63% (inactive). In experiment [7], the result was inactive. In addition, the Potency entry in experiment [8] and in [14] was “inactive” throughout. Further, the max response is 25.1% in experiment [13] (setting [16]) and 17.9% in experiment [13] (setting [17]).

Take `Cc1noc(C)c1C(=O)N1CCC[C@@]2(CCN(c3ccccc3)C2)C1`: the Potency is > 11.4 µM (inactive) in experiment [1], 25.1 µM (active) in experiment [3], > 46 µM (inactive) in experiment [6] and 5.01 µM (active) in [10]. Besides, the figures for the activity change, negative = inhibition in experiment [2], in experiment [4] and in experiment [13] were -7.05% (inactive), -18.1% (inactive) and -2.45% (inactive), respectively. In addition, in experiment [5], the activity, negative = inhibition was 3.26% (inactive). The outcome in experiment [7] was inactive. Also, the Potency result in experiment [8], in [15] and in [14] was “inactive” each time. The figures for the max response in experiment [13] (setting [16]) and in [13] (setting [17]) were 13.4% and 14.8%, respectively.

On to `CS(=O)(=O)N1CCC2(CCN(c3ccccc3)CC2)CC1`, for which the Potency was > 11.4 µM (inactive) in [1] and > 46 µM (inactive) in experiment [6]. Besides, the activity change, negative = inhibition is 0.201% (inactive) in [2], -7.56% (inactive) in experiment [4] and 5.49% (inactive) in experiment [13]. Moreover, the Potency result in experiment [3], in [8], in experiment [9] and in experiment [14] was “inactive” each time. For the same molecule, the activity, negative = inhibition in experiment [5] is -0.282% (inactive). The outcome in experiment [7] was inactive. In addition, the max response in experiment [13] (setting [16]) turned out to be 20.7%; in experiment [13] (setting [17]), 29.9%.

As to `O=S(=O)(c1ccccc1)N1CCC2(CCN(C(c3ccccc3)c3ccccc3)CC2)CC1`, the Potency in experiment [1] was > 11.4 µM (inactive); in experiment [6], > 46 µM (inactive); in [9], 501 nM (active); in [15], 12.6 µM (active). Also, the activity change, negative = inhibition in [2] was -13.4% (inactive); in [4] it was -19.9% (inactive); in experiment [13], 6.93% (inactive). In addition, the Potency entry in experiment [3], in [8], in experiment [10] and in experiment [14] was “inactive” in each case. The activity, negative = inhibition in experiment [5] is -5.59% (inactive). Also, the call in [7] was inactive. For the same molecule, the max response in [13] (setting [16]) was found to be 11.2%; in experiment [13] (setting [17]) it was 22.7%.

With `CS(=O)(=O)N1CCC2(CCN(c3cccc(-c4ccccc4)c3)CC2)CC1`, the Potency in experiment [1] was > 11.4 µM (inactive); in experiment [6], > 46 µM (inactive). The activity change, negative = inhibition in [2] was -1.25% (inactive); in experiment [4], 10.1% (inactive); in experiment [13], -1.6% (inactive). Also, the Potency result in experiment [3], in experiment [8], in [9], in [12] and in [14] was “inactive” each time. Besides, the activity, negative = inhibition in experiment [5] was -21% (inactive). For the same molecule, the result in experiment [7] was inactive. The max response worked out at 19.1% in experiment [13] (setting [16]) and 18.7% in experiment [13] (setting [17]).
